Source: PubChem (National Center for Advancing Translational Sciences (NCATS))
A549 viability = counter-screen for Nrf2 inhibitors: cytotoxicity in A549 cells; A549 ARE-Fluc cells, CellTiter-Fluor viability, 18-24 h; Potency, µM (top dose mostly 46 µM), without a hit: at the highest dose activity change, negative = cytotoxicity, most hits filed as inhibitors; actives 0.16% (n = 390,000); note: % is set by controls: 0 for no effect and ±100 for the full control effect
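A549 ARE-Fluc cells in 5% FBS OPTI-MEM, 5000 cells/well, rested 2 h then exposed to compounds in concentration-response for 18-24 h at 37 °C. Viability by CellTiter-Fluor fluorescence (Ex 405/Em 525) after 30 min; luciferase luminescence (BugLite, 15 min, RT) read afterwards.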
TGFb SMAD3 inh = blocks TGF-b signaling; HepG2 CAGA-GFP TGF-b/SMAD3 reporter, GFP fluorescence, 18 h; TGF-beta stimulated, 500 pg/mL final; Potency, µM (top dose mostly 46.1 µM), without a hit: top-dose activity, negative = inhibition, hits mostly inhibitors; actives 1.2% (n = 410,000); AID 588855; note: % is set by controls: 0 for no effect and ±100 for the full control effect; nearly all actives have a fitted effect of over 65% in size
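HEPG2 CAGA-GFP cells (1000/well, DMEM with 1% FBS) were pre-incubated 2 h at 37 degrees C, given compound by pin tool, then stimulated with TGF-beta at 500 pg/mL final for 18 h before per-cell GFP fluorescence imaging.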
Nrf2 block = Nrf2 pathway inhibition; AID 504444; A549 ARE-Fluc reporter, luciferase luminescence, 18-24 h; actives 2.1% (n = 360,000); Potency, µM (doses to about 46 µM), inactives show top-dose activity change, negative = inhibition, actives largely listed as inhibitors; note: % is set by controls: 0 for no effect and ±100 for the full control effect; nearly all actives have a fitted effect of over 60% in size
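Nrf2 activity is the BugLite luminescence, read 15 min after reagent at room temperature, following CellTiter-Fluor cytotoxicity readout (30 min, 37C). Compound titrations were applied for 18-24 h to 5000 A549 ARE_Fluc cells/well in 5% FBS OPTI-MEM.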
HepG2 viability = counter-screen for TGF-b inhibitors: cytotoxicity in HepG2 cells; actives 0.76% (n = 410,000); Potency, µM (titrated, usually from 46.1 µM), for the others: top-dose activity change, negative = cytotoxicity, actives largely listed as cytotoxic; HepG2 CAGA-GFP viability, ATP luminescence, 18 h
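HepG2 CAGA-GFP cells (1000/well, DMEM with 1% FBS) received compound, then TGF-beta at 500 pg/mL final, and were incubated 18 hours at 37 degrees C. Viability was read by CellTiter-Glo luminescence. Media-only wells were set as complete cell-killing and DMSO as no toxicity.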
Nrf2 activator = Nrf2 pathway activation; Potency, µM (highest dose often 46.1 µM), without a hit: at the highest dose activation, most hits filed as activators; actives 0.31% (n = 410,000); AREc32 ARE-luciferase reporter (MCF7-derived line), luminescence, 24 h; note: % of control where 0% means no effect; nearly all actives have a fitted effect of over 65% in size
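ARE-driven firefly luciferase activity in AREc32 cells measured after a 24 hr compound exposure at 37 deg C, using Steady-Glo reagent and a 30 min room-temperature hold.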
* hit, by the source's call; ? = inconclusive; . = no result given; ! = not active in a repeat; [ ] = dose if it differs, or a comment. Most compounds without a hit are left out; they make up all but 3.6% or so of the library. Calls come from the whole dose curve; as a rule, active = well fitted curve in the direction sought with a large enough effect; inconclusive = small, poorly fitted or top-dose-only effect, or another doubt; inactive = no such curve, though single readings can be large; an effect the other way counts as inactive or inconclusive. Potency is the fitted concentration of half-maximal effect.

SMILES | A549 viability | TGFb SMAD3 inh | Nrf2 block | HepG2 viability | Nrf2 activator
C/C(=N\O)C(=O)NCc1ccccn1 | -5% | 3% | 17% | 5% | -1%
CC(C)c1nnc(NC(=O)c2nc(S(=O)(=O)Cc3ccc(F)cc3)ncc2Cl)s1 | ? | ? | 17% | -71% | ?
CCOc1ccc(S(=O)(=O)c2cc3cccc(OCC)c3oc2=O)cc1 | -4% | -7% | 5% | -3% | 4.5µM*
O=C(c1ccc2c(c1)OCCO2)C1CCN(S(=O)(=O)c2ccccc2F)CC1 | -21% | 3% | 13µM* | -28% | 0%
Cc1ccc2[nH]c3c(N4CCc5ccccc5C4)ncnc3c2c1 | -27% | ? | 7.3µM* | -51% | 9%
O=C(Cc1cccc(C(F)(F)F)c1)NCc1cccc(Cl)c1 | 0% | 0% | 3% | -6% | 0%
O=C1CSc2ccc(C(=O)Nc3cccc(S(=O)(=O)Nc4ccc(Br)cc4)c3)cc2N1 | -19% | 13µM* | ? | 16µM* | -1%
COC(=O)CC1(C(=O)OC)Oc2ccc(Br)cc2C(=O)N1c1ccc(Br)cc1Cl (centres undefined) | -24% | ? | 16µM* | 2% | 0%
CC(C)Oc1ccc(/C=C/C(=O)NCC2COc3ccccc3O2)cc1 (centres undefined) | -5% | 13% | ? | -5% | 0%
Cc1nn(C2CCS(=O)(=O)C2)c(Cl)c1/C=C/C(=O)OCC(=O)c1cc(C)n(-c2ccc(F)cc2)c1C (centres undefined) | 10% | -27% | 21µM* | -23% | 0%
Cc1ccc(C(=O)Nc2ccc(Br)cc2)cc1S(=O)(=O)NCc1ccccc1 | ? | 16µM* | ? | -54% | 0%
CCN(CC)C(=O)[C@H]1C[C@H](CC(=O)NCc2ccc(OC)c(OC)c2)C(=O)N2CCc3c([nH]c4cc(CCC(=O)N(C)C)ccc34)[C@]12C | 3% | -4% | 7% | -3% | 2%
Cc1ccc(NC(=O)c2nnn(-c3ccc4c(c3)OCCO4)c2N)cc1 | -13% | ? | -4% | -22% | 4%
O=C(Cn1c(=O)n(Cc2ccco2)c(=O)c2ccccc21)Nc1cccc(Cl)c1 | -17% | 10µM* | ? | -84% | 0%
Cc1ccc2nc(-c3ccc(SCC(=O)Nc4nnc(C)s4)nc3)[nH]c2c1 | ? | 11µM* | ? | 13µM* | 0%
NNC(=O)CC1NCCN(Cc2ccccc2)C1=O (centres undefined) | -4% | 7% | 7% | 4% | -1%
Cc1ccccc1NC(=O)Cc1nc(COC(=O)c2ccc(S(C)(=O)=O)c([N+](=O)[O-])c2)cs1 | 5% | 13µM* | -9% | -79% | -2%
CCCCC(=O)N1c2ccccc2C(C)(c2ccccc2)CC1(C)C (centres undefined) | 9% | -15% | 12% | -17% | -2%
CCSc1nc2sc3c(c2c2[n+]1CC(CBr)O2)CCCC3 (centres undefined) | 5% | -21% | -7% | -15% | 29%
CC(=O)Nc1cccc(NC(=O)c2cc(-c3cccnc3)nc3ccc(Br)cc23)c1 | ? | -21% | 12µM* | -77% | 0%
Cc1[nH]n2c(=O)cc(C(C)C)nc2c1-c1ccccc1 | -12% | -23% | ? | -28% | 0%
CCC1CN(C(=O)N2CCC(C(=O)NCc3cccc(OC)c3OC)CC2)c2cc(C)ccc2O1 (centres undefined) | 7% | 11µM*! | 4% | -18% | 0%
CN1C(=O)c2ccccc2Sc2ccc(NC(=O)COc3ccccc3)cc21 | -14% | -15% | . | 7% | 3%
O=C(CSc1nnc(-c2c[nH]c3ccccc23)o1)N1c2ccccc2CCc2ccccc21 | -26% | ? | 12µM* | -12% | 0%
O=C(Nc1cc(F)ccc1F)c1cc2nc(-c3ccco3)cc(C(F)(F)Cl)n2n1 | -8% | 34% | . | 4% | 3%
SMILES | A549 viability | TGFb SMAD3 inh | Nrf2 block | HepG2 viability | Nrf2 activator
O=C(/C=C/c1ccccc1)CCN1CCCCC1 | -9% | 11µM* | 6% | 20µM* | ?
CCOC(=O)c1sc(=NC(=O)c2ccc(Cl)s2)n(C)c1C | -1% | 18% | ? | 15% | 6%
COc1cccc(C(=O)Nc2cc(NC(=O)c3cccs3)ccc2C)c1OC | ? | ? | ? | -3% | 0%
O=S(=O)(NCC(Nc1ccc(Cl)cc1)c1ccccc1)c1ccc(Cl)cc1 (centres undefined) | ? | 13µM* | 21µM* | -66% | 0%
CC(C)(C)c1ccc(-c2noc(C(=O)NN)n2)cc1 | 1% | 18% | -21% | 3% | 0%
COc1cc(C2(c3ccc(O)c(OC)c3)C(=O)Nc3c(Br)cc(Br)cc32)ccc1O | -9% | 25µM* | ? | -95% | 13%
CCOc1ccc(-c2cc(C(=O)NCCc3ccc(C)cc3)c3ccccc3n2)cc1 | -1% | 1% | . | -11% | 0%
CCOc1ccc(NC(=O)C2CCN(c3nnc(-n4c(C)ccc4C)s3)CC2)cc1 | 0% | . | 3% | -19% | ?
O=C(CNC(=O)C1COc2ccccc2O1)N/N=C\c1cccc(O)c1 (centres undefined) | 19% | -8% | -12% | -13% | 0%[9.22 µM]
Cc1c(C(=O)N(C)Cc2ccccc2)sc2nc(-c3ccc(F)cc3)cn12 | -10% | 13µM* | . | -61% | -3%
O=C(COCc1ccccc1)N[C@@H](Cc1ccc(O)cc1)C(=O)O | 0% | 21% | 1% | 26% | 0%
COc1ccc(S(=O)(=O)Nc2ccc3c(c2)N(C(C)=O)CCC3)cc1 | -9% | -14% | 12µM* | -29% | 0%
Cc1ccc(S(=O)(=O)Nc2ccc3c(c2)OCCO3)cc1C | 9% | -9% | -10% | -1% | 0%
Cc1ccc(C)c(C(=O)COc2ccccc2[N+](=O)[O-])c1 | 12% | ? | -4% | -61% | 22µM*
CCn1cc([N+](=O)[O-])c(C(=O)Nc2nc(-c3ccc(C)c(C)c3)c(C)s2)n1 | -13%[1.84 µM] | -11% | 16µM* | -30% | ?
COC(=O)c1sc(NC(=O)C(C)c2ccccc2)nc1C (centres undefined) | 11% | 30% | -9% | -1% | 0%
Cc1nc(NC(=O)COC(=O)c2cc3c(s2)CCC(C)C3)c(Cl)cc1Cl (centres undefined) | 1% | 5% | 11% | 1% | -2%
Cc1nc([N+](=O)[O-])c(Br)n1Cc1ccccc1 | -7% | ? | ? | -53% | 10µM*
O=c1c2cc([N+](=O)[O-])cc([N+](=O)[O-])c2[nH]n1-c1ccccc1 | 16µM* | 0% | 2% | 5% | 3%
O=C(Nc1ccc(O)cc1)C1CCCN1S(=O)(=O)c1ccc(F)cc1 (centres undefined) | -11% | -2% | 15µM* | 2% | 0%
